From PubChem BioAssay (Tox21)
“And” between values parts separate entries of the source, which are not always exact repeats. Identical values can stand only once. Inconclusive results are not listed. The source made the active and inactive calls. Unless noted, calls follow the shape of the full dose curve.

How the values were obtained:
[1] = Nuclear factor erythroid 2-related factor 2/antioxidant responsive element (Nrf2/ARE) small molecule agonists: luciferase reporter gene qHTS assay in human keratinocytes (AID 1919969); also: nearly all actives have a fitted effect of over 35% in size; also: potency is read from the fitted curve at half-maximal effect
[2] = target: Gonadotropin-releasing hormone receptor (Homo sapiens) (UniProt P30968); assay: Human gonadotropin-releasing hormone receptor (GnRHR) small molecule agonists, calcium flux assay in GnRHR-HEK293 cells (AID 1920063); also: nearly all actives have a fitted effect of over 35% in size; also: potency is read from the fitted curve at half-maximal effect
How it was run: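 HEK293 cells stably expressing human GnRHR were plated 18 h at 37 °C, loaded with calcium dye 1 h at 37 °C, then given compound in agonist mode; fluorescence (Ex/Em 480/540) read kinetically for 3 min at 1 s intervals.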

[3] = G protein-coupled receptor (GPCR) small molecule agonists, calcium flux assay: HEK293 wild type cell line counter screen (AID 1920065)
How it was run: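 Cells were plated and cultured 18 h at 37 C/5% CO2, then loaded with calcium dye for 1 h at 37 C. Compounds in DMSO were pin-transferred in agonist mode, and fluorescence (Ex/Em 480/540) was read kinetically for 3 min at 1 s intervals.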

[4] = p53 small molecule agonists, cell-based qHTS assay with human liver microsomes (AID 1963577);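 also: p53 response element beta-lactamase reporter cells with liver microsomes plus NADPH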
How it was run: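 With metabolic activation: human liver microsomes (0.5 mg/mL final) plus NADPH (0.5 mg/mL final) added alongside compounds to p53RE-bla cells; 16 h 37 C exposure; beta-lactamase read by LiveBLAzer fluorescence.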

[5] = p53 small molecule agonists, cell-based qHTS assay with rat liver microsomes (AID 1963578)
How it was run: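 Metabolic activation by rat liver microsomes and NADPH, each 0.5 mg/mL final, added right after compounds to p53RE-bla reporter cells (4,000/well, plated 5 h earlier). 16 h at 37 C, then LiveBLAzer substrate for 2 h at room temperature in the dark; fluorescence read-out.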

[6] = p53 small molecule agonists, cell-based qHTS assay with human liver microsomes: qHTS cell viability counter screen (AID 1963579); also: nearly all actives have a fitted effect of over 45% in size
How it was run: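 Metabolic activation used human liver microsomes and NADPH, both 0.5 mg/mL final, over 16 hours at 37 C on p53RE-bla cells (4,000/well). Cytotoxicity measured by CellTiter-Glo luminescence, 30 min at room temperature.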

[7] = p53 small molecule agonists, cell-based qHTS assay with rat liver microsomes: qHTS cell viability counter screen (AID 1963580); also: nearly all actives have a fitted effect of over 45% in size
How it was run: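 p53RE-bla HCT-116 cells were exposed 16 h at 37 C to compounds with rat liver microsomes (0.5 mg/mL) and NADPH (0.5 mg/mL). Viability was measured in the same wells as ATP content by CellTiter-Glo luminescence.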

[8] = p53 small molecule agonists, cell-based qHTS assay: qHTS cell viability counter screen (AID 1963581); also: nearly all actives have a fitted effect of over 45% in size
How it was run: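 p53RE-bla HCT-116 cells were exposed to compounds for 16 h at 37 C; after the beta-lactamase FRET read in the same wells, CellTiter-Glo was added and luminescence (intracellular ATP) read after 30 min at room temperature.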

[9] = p53 small molecule agonists, cell-based qHTS assay (AID 1963582; active = well fitted activation curve with a large enough effect in the signal ratio in the repeat runs, not every such curve was filed as active; the % refers to the signal ratio)
How it was run: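 p53RE-bla beta-lactamase reporter cells rested 5 h at 37 C/5% CO2, then received compounds in DMSO by pin transfer and were incubated 16 h at 37 C. LiveBLAzer B/G FRET substrate was loaded for 2 h at room temperature before fluorescence reading.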

[10] = target: 5-hydroxytryptamine receptor 2A (Homo sapiens) (UniProt P28223); assay: 5-hydroxytryptamine receptor 2A (HTR2A) small molecule antagonists, cell-based qHTS assay (AID 1963586); also: nearly all actives have a fitted effect of over 45% in size
How it was run: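 Antagonist-mode intracellular calcium assay: DOI (4 nM) added after 5 min compound pre-incubation at room temperature to dye-loaded HTR2A-CHO cells. Fluorescence followed for 3 min, sampled every second.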

[11] = target: 5-hydroxytryptamine receptor 2A (Homo sapiens) (UniProt P28223); assay: 5-hydroxytryptamine receptor 2A (HTR2A) small molecule agonists, cell-based qHTS assay (AID 1963587); also: nearly all actives have a fitted effect of over 30% in size
How it was run: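 CHO cells stably expressing human HTR2A, plated 18 h, loaded with calcium dye 1 h at 37 C. Agonist mode: compounds added and intracellular calcium fluorescence recorded kinetically for 2 min at 1 sec intervals.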

[12] = target: Muscarinic acetylcholine receptor M1 (Homo sapiens) (UniProt P11229); assay: Cholinergic receptor muscarinic 1 (CHRM1) small molecule antagonists, cell-based qHTS assay (AID 1963588); also: nearly all actives have a fitted effect of over 40% in size; also: potency is read from the fitted curve at half-maximal effect
How it was run: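 CHRM1-CHO calcium-flux assay, antagonist mode. Cells were seeded 18 h, dye-loaded 1 h at 37 C and given compound for 5 min at RT, then acetylcholine was added at 50nM. FDSS fluorescence was read 3 min; 15 concentrations, three runs.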

[13] = target: Muscarinic acetylcholine receptor M1 (Homo sapiens) (UniProt P11229); assay: Cholinergic receptor muscarinic 1 (CHRM1) small molecule agonists, cell-based qHTS assay (AID 1963589); also: nearly all actives have a fitted effect of over 35% in size
How it was run: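 CHO cells stably expressing human CHRM1, seeded 18 h at 37 C/5% CO2, dye-loaded 1 h at 37 C, then given compound in agonist mode; intracellular calcium fluorescence read kinetically at 1 s intervals. Fifteen concentrations, three independent runs.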

[14] = cAMP Responsive Elements (CRE) small molecule agonists, cell-based qHTS assay (AID 1963590)
How it was run: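 CRE-bla HEK 293T cells in DMEM with 10% dialyzed FBS, NEAA, pyruvate and 25 mM HEPES were plated 18 h at 37 C/5% CO2, then exposed to compounds in DMSO for 3 h before LiveBLAzer B/G FRET substrate addition.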

[15] = cAMP Responsive Elements (CRE) small molecule antagonists, cell-based qHTS assay (AID 1963591; active = well fitted inhibition curve with a large enough effect in the signal ratio in the repeat runs, not every such curve was filed as active; the % refers to the signal ratio)
How it was run: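 CRE-bla HEK293T cells were plated 18 h at 37 °C/5% CO2, pinned with compound in DMSO, then stimulated with NKH477 at 0.25 uM final for 3 h. LiveBLAzer B/G FRET substrate was added and plates incubated 2 h at room temperature.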

[16] = target: Beta-2 adrenergic receptor (Homo sapiens) (UniProt P07550); assay: Adrenergic beta2 receptor (ADRB2) small molecule antagonists, cell-based qHTS assay (AID 1963592); also: series mostly up to about 92 µM; nearly all actives have a fitted effect of over 50% in size
How it was run: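 Cells (CHO, stable ADRB2 overexpression) incubated 18-20hr at 37C; compounds added from DMSO; agonist mix (1nM isoproterenol, 100uM IBMX, 25uM Ro-20-1724) added; 0.5hr RT; d2-cAMP and anti-cAMP-cryptate added; 1hr RT; 665/615 nm read.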

[17] = target: D(2) dopamine receptor (Homo sapiens) (UniProt P14416); assay: Dopamine D2 receptor (DRD2) small molecule agonists, cell-based qHTS assay (AID 1963594); also: nearly all actives have a fitted effect of over 35% in size
How it was run: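 HEK293 cells stably expressing human DRD2, pre-treated with PDE inhibitor Ro20-1724 (0.1 mM final) and compound 10 min at room temperature, then stimulated with NKH477 (200nM […]) for 30 min. cAMP read by HTRF (665/620 nm).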

[18] = target: KiSS-1 receptor (Homo sapiens) (UniProt Q969F8); assay: Human kisspeptin (KISS1R) small molecule agonists, calcium flux assay in KISS1R-HEK293 cells (AID 1920064; active = well fitted activation curve with a large enough effect in the repeat runs)
How it was run: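 HEK293 cells stably expressing human KISS1R were plated 18 h at 37 °C, loaded with calcium dye for 1 h at 37 °C, then given compound by pin tool. Fluorescence (Ex/Em 480/540) was read kinetically for 3 min.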

[19] = target: Beta-2 adrenergic receptor (Homo sapiens) (UniProt P07550); assay: Adrenergic beta2 receptor (ADRB2) small molecule agonists, cell-based qHTS assay (AID 1963593);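 also: CHO cells stably overexpressing human ADRB2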
How it was run: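 CHO cells stably over-expressing ADRB2 were plated overnight at 37C, then dosed with compounds plus a stimulation mix containing 100uM IBMX and 25uM Ro-20-1724 for 0.5hr at room temperature. cAMP was measured by HTRF competition, 1hr.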

[20] = target: D(2) dopamine receptor (Homo sapiens) (UniProt P14416); assay: Dopamine D2 receptor (DRD2) small molecule antagonists, cell-based qHTS assay (AID 1963595; active = well fitted inhibition curve with a large enough effect in the signal ratio in the repeat runs, with a control signal flat; the % refers to the signal ratio)
How it was run: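 In this cell-based antagonist screen, compounds act for 10 min at room temperature before a 30 min challenge with 12 nM quinpirole and 200 nM NKH477. cAMP is quantified by HTRF competition in DRD2-HEK293 cells containing 0.1 mM Ro20-1724.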

Measured: Potency

Sequence of Beta-2 adrenergic receptor (Homo sapiens) (P07550 whole entry, looked up): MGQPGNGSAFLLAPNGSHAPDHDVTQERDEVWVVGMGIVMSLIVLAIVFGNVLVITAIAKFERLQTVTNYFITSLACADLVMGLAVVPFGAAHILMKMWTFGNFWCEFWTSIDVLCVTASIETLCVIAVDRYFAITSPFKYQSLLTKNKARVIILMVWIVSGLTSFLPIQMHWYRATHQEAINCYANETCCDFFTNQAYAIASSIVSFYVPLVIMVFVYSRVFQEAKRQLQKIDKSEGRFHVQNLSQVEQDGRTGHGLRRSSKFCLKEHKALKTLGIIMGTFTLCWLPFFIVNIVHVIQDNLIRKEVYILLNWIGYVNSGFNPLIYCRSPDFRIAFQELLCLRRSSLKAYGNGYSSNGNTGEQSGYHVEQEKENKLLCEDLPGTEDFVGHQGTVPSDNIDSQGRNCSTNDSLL
Sequence of Gonadotropin-releasing hormone receptor (Homo sapiens) (P30968 whole entry, looked up): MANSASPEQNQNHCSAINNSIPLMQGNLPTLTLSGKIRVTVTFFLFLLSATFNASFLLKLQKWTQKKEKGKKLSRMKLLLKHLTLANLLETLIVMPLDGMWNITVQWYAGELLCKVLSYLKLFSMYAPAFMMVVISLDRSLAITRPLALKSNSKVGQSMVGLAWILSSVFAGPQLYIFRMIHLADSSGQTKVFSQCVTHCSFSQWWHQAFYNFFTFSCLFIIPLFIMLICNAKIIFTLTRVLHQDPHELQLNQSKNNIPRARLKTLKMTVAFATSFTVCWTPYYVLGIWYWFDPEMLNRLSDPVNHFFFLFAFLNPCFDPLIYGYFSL
Sequence of 5-hydroxytryptamine receptor 2A (Homo sapiens) (P28223 whole entry, looked up): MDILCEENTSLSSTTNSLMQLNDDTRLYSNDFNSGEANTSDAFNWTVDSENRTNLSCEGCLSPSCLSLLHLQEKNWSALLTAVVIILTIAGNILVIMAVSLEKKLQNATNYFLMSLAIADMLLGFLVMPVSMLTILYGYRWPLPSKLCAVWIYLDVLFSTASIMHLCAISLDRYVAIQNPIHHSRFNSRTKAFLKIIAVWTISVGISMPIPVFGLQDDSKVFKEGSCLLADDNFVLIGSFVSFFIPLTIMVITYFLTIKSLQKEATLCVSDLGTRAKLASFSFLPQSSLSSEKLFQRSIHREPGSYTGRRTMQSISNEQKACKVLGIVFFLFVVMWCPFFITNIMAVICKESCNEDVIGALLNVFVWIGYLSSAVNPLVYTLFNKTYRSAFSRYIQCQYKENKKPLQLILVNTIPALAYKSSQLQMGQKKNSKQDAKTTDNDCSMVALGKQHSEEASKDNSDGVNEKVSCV
Sequence of D(2) dopamine receptor (Homo sapiens) (P14416 whole entry, looked up): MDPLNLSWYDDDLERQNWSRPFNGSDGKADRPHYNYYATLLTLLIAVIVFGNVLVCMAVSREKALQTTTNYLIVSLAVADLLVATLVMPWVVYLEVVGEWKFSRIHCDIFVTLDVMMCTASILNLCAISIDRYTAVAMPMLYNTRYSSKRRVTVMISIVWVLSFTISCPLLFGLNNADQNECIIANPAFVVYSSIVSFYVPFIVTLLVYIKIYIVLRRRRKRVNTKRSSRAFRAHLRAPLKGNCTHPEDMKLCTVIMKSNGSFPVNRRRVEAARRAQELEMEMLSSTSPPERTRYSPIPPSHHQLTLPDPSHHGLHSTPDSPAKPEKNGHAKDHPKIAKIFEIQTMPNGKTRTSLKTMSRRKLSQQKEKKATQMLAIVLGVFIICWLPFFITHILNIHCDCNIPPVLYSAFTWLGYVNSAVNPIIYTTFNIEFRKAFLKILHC
Sequence of KiSS-1 receptor (Homo sapiens) (Q969F8 whole entry, looked up): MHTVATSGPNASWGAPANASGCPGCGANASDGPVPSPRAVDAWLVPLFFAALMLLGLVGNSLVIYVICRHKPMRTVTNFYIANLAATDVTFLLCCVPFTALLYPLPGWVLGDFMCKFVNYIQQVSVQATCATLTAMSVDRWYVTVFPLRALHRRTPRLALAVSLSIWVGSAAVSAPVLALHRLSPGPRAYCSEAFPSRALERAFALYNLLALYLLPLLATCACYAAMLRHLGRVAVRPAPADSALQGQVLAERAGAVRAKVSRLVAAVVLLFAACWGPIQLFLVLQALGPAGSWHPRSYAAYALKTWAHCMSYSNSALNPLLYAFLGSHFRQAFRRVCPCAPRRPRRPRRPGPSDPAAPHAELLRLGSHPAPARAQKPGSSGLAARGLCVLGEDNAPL
Sequence of Muscarinic acetylcholine receptor M1 (Homo sapiens) (P11229 whole entry, looked up): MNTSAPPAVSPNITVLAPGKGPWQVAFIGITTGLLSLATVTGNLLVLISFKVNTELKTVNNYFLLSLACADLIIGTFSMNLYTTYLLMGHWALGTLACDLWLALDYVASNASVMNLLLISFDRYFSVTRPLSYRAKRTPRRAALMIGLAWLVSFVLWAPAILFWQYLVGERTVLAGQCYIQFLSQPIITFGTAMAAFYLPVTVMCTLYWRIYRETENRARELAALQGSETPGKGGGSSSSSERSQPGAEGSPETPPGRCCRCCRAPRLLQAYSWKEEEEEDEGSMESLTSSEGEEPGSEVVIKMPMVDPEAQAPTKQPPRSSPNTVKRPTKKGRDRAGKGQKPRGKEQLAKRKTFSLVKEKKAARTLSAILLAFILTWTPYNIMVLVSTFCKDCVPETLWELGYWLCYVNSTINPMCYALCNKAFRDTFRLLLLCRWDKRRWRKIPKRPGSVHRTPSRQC

O=P(O)(O)CN(CP(=O)(O)O)CP(=O)(O)O
inactive: [1] | [2] | [3] | [4] | [5] | [6] | [7] | [8] | [9] | [10] | [11] | [12] | [13] | [14] | [15] | [16] | [17]

Oc1ccc(Cl)cc1
inactive: [2] | [18] | [3] | [4] | [5] | [6] | [7] | [8] | [9] | [10] | [13] | [14] | [15] | [16] | [19] | [17] | [20]

Clc1ccc(C(Cl)(Cl)Cl)cn1
inactive: [2] | [18] | [3] | [4] | [5] | [6] | [7] | [9] | [10] | [11] | [12] | [13] | [14] | [15] | [16] | [17] | [20]

CC(C)(N)Cc1ccccc1Cl
inactive: [2] | [18] | [3] | [4] | [5] | [6] | [7] | [8] | [9] | [10] | [11] | [12] | [14] | [15] | [16] | [17] | [20]

Cc1ccc2c(c1N)C(=O)c1ccccc1C2=O
inactive: [18] | [3] | [4] | [5] | [6] | [7] | [8] | [9] | [10] | [11] | [12] | [13] | [15] | [16] | [19] | [17] | [20]
active: [1] 60.4 µM and 1.93 µM

CCCCCCCCCCCCCCCC[N+](C)(C)C
active: [2] 13.3 µM and 30.9 µM and 12 µM | [12] 2.03 µM and 840 nM
inactive: [1] | [3] | [6] | [10] | [15] | [16] | [17]
